# According to ChEMBL document CHEMBL1201862, “PubChem BioAssay data set” (2004):
# Out of some 400,000 compounds screened, about 2,100 (0.53%) were called active. About 14% were inconclusive and are not listed. No rule for the calls is given here. What follows is part of a selection rich in actives, with near analogues and random picks from the rest.
# Molecular target: Ataxin-2 (Homo sapiens) (UniProt Q99700)
# Experiment: qHTS for Inhibitors of ATXN expression.
# Format: functional
# Sequence of Ataxin-2 (Homo sapiens) (Q99700 whole entry): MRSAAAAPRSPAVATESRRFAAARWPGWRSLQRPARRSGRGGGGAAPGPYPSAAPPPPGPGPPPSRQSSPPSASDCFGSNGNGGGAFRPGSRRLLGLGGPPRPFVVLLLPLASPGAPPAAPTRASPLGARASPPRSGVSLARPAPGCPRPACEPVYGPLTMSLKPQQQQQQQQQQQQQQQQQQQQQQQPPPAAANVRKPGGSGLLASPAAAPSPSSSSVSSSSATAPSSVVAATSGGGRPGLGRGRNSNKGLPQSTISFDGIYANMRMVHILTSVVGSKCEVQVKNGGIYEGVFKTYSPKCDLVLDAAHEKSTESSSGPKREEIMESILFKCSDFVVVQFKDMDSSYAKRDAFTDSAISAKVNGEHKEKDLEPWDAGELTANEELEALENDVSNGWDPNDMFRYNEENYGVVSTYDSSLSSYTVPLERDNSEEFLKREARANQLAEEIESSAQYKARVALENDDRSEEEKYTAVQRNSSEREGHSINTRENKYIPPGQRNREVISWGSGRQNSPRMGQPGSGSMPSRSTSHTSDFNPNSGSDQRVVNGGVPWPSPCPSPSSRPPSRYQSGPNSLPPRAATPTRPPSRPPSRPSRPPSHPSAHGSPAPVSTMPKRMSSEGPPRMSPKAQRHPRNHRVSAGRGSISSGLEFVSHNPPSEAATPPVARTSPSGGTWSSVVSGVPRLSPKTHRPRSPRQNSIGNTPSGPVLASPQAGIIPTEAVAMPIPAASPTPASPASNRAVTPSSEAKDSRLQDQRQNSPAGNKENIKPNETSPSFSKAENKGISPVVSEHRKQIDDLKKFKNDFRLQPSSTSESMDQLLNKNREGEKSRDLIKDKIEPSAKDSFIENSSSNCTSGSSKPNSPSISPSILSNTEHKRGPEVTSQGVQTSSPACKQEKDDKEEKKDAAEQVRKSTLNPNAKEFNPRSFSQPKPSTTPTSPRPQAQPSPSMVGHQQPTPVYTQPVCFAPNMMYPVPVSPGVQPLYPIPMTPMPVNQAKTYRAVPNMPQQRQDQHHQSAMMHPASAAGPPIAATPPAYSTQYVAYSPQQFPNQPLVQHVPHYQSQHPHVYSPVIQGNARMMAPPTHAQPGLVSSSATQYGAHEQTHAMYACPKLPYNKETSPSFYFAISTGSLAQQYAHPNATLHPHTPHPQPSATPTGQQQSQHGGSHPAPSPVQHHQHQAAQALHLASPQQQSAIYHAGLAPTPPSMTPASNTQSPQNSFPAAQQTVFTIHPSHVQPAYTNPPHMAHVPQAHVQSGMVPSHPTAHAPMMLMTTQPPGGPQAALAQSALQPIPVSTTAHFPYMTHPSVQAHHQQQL
row,Compound,Potency
1,O=S(=O)(c1ccc(S)nc1)N1CCCCC1,inactive
2,CC(C)CNC(=O)COC(=O)c1c2c(nc3ccccc13)/C(=C/c1cccs1)CC2,inactive
3,CC(=O)Nc1ccc2cc3ccc(NC(C)=O)cc3nc2c1,inactive
4,C=CCNCCCCOc1cccc(Br)c1,inactive
5,O=c1c(O)c(-c2ccc(O)c(O)c2)oc2cc(O)ccc12,inactive
6,COc1ccc(S(=O)(=O)N(C)C)cc1NC(=O)CCNC(=O)c1ccco1,inactive
7,CC(C)OC(=O)c1cc(NC(=S)Nc2ccc([N+](=O)[O-])cc2)cc(C(=O)OC(C)C)c1,44.7 µM (active)
8,C=CCNC(=S)Nc1cccc(NC(=S)NCC=C)c1,inactive
9,O=C(Nc1cccc(NC(=O)c2cc([N+](=O)[O-])ccc2Cl)n1)c1cc([N+](=O)[O-])ccc1Cl,22.4 µM (active)
10,COC(=O)c1cc2c(=O)n3ccccc3nc2n(Cc2cccnc2)c1=N,inactive
11,O=C(Oc1ccc2ccc(=O)oc2c1)c1ccccc1,inactive
12,CCCc1nc2ccc(C)cn2c1Cc1ccccc1,22.4 µM (active)
13,COc1ccc(-n2cccc2/C=C/[N+](=O)[O-])cc1,31.6 µM (active)
14,COc1ccc(NC(=O)CSc2nc3ccsc3c(=O)n2Cc2ccccn2)c(OC)c1,inactive
15,ClCc1nnc(-c2cc3c(s2)CCCC3)o1,39.8 µM (active)
16,O=C1c2oc3ccc(Cl)cc3c(=O)c2C(c2ccccn2)N1CCCN1CCOCC1 (centres undefined),inactive
17,O=C(/C=C/c1ccc(S(=O)(=O)N2CCOCC2)cc1)NCCCn1ccnc1,inactive
18,COc1cccc(C2Oc3ccccc3C3CC(c4cccs4)=NN32)c1 (centres undefined),inactive
19,CCOc1ccc(C(=O)C(CN2CCOCC2)c2ccccc2)cc1 (centres undefined),35.5 µM (active)
20,Cc1ccc(C(=O)Nc2ccc3c(c2)OCO3)cc1NC(=O)c1ccco1,inactive

row,Compound,Potency
1,Cc1[nH]c(N=Nc2ccccc2)nc1N=Nc1ccccc1,20 µM (active)
2,CCN(CC)C(=O)c1sc2nc(-c3cccs3)cc(-c3ccc(Cl)cc3)c2c1N,inactive
3,Clc1ncccc1OCc1ccccc1,inactive
4,COc1ccc(-c2c/c(=N\c3nc(-c4ccccc4)c(C)s3)c3ccccc3o2)cc1O,31.6 µM (active)
5,Cc1ccccc1NC(=O)c1nc(S(C)(=O)=O)ncc1Cl,inactive
6,Cc1cccc(COC[C@H](Cc2ccccc2)N2CCN(C(=O)c3cccc(Cl)c3)CCC2=O)c1,25.1 µM (active)
7,O=C(Oc1ccc2ccc(=O)oc2c1)c1cccs1,inactive
8,O=C(CN1C(=O)NC(Cc2c[nH]c3ccccc23)C1=O)Nc1cccc(S(=O)(=O)N2CCCC2)c1 (centres undefined),inactive
9,COc1ccccc1OCCn1c(C)c(C=O)c2ccccc21,inactive
10,c1ccc(-c2cnn3c(-c4ccccc4)c(-c4ccccc4)nc3n2)cc1,inactive
11,O=C(Cn1ccc([N+](=O)[O-])n1)NCc1ccccc1,inactive
12,O=C1c2ccccc2C(Nc2ccc(Cl)cn2)N1c1cccnc1 (centres undefined),inactive
13,CC(=O)C1=CCC(c2ccc(Br)cc2)N(S(=O)(=O)c2ccc(C)cc2)C1 (centres undefined),20 µM (active)
14,CCOCCCn1c(=N)c(C(=O)NCC2CCCO2)cc2c(=O)n3cccc(C)c3nc21 (centres undefined),inactive
15,Cc1ccc(O)c(-c2cc(-c3ccccc3[N+](=O)[O-])[nH]n2)c1,8.91 µM (active)
16,O=C(OCCOc1ccccc1Cl)c1cc(S(=O)(=O)N2CCCCC2)ccc1N1CCOCC1,inactive
17,COc1ccc(C(=O)/C=C/C(=O)N(CC(=O)NCCC(C)C)Cc2cccs2)c(O)c1,31.6 µM (active)
18,CN(C)S(=O)(=O)c1cccc(NC(=O)Cn2cc(C(F)(F)F)cc(Cl)c2=O)c1,inactive
19,Cc1cccc(C(=O)/N=c2/c(C#N)cc3c(=O)n4cccc(C)c4nc3n2Cc2ccco2)c1,inactive
20,CCOc1ccc2nc(N3C(=O)/C(=C/c4ccc(Cl)cc4)NC3=S)sc2c1,inactive

row,Compound,Potency
1,CCOc1ccccc1NC(=O)Cn1ncc2ccc([N+](=O)[O-])cc21,inactive
2,CC(C)C(C)(C#N)NC(=O)CSc1nnc(C(F)(F)F)n1C (centres undefined),inactive
3,CCOc1ccc(/C=C/C2=Cc3c(sc(NC(=O)CSc4n[nH]c(N)n4)c3C#N)C(C)(C)C2)cc1,39.8 µM (active)
4,Cc1nc2c(OCc3ccc(OC(F)F)cc3)cccn2c1N(C)C(=O)CCC1CCCC1,39.8 µM (active)
5,COc1ccc(NC(=O)CSc2c3c(nc4ccccc24)CCCC3)c(OC)c1,39.8 µM (active)
6,CCNc1nc(C)c(CN(C(C)=O)c2ccccc2)nc1C#N,inactive
7,O=S(=O)(Nc1ccc(-c2cn3cccnc3n2)cc1)c1ccccc1,inactive
8,COc1cc(O)c(C(=O)/C=C/c2ccccc2)c(OC)c1,35.5 µM (active)
9,CCOC(=O)c1sc(NC(=O)CSc2nc3c(cc2C#N)CCCCCC3)c(C#N)c1C,inactive
10,CN(C)C=O.CN(C)c1ccc(/C=C/c2nc3ccccc3c(=O)n2-c2ccc(C(=O)O)cc2)cc1,inactive
11,CN(C)c1ccc(N=Nc2ccc(S(=O)(=O)O)cc2)c2ccccc12,25.1 µM (active)
12,CCCCn1c(OC(=S)N(CC)CC)cc(C)nc1=S,35.5 µM (active)
13,O=C(CCl)Nc1ccc(S(=O)(=O)NC2=NCCCCC2)cc1,13.4 µM (active)
14,Cc1ccc(S(=O)(=O)NCc2c(-c3ccccc3)noc2C)cc1,inactive
15,COc1cccc(C(=O)Nc2ccc3[nH]c(O)nc3c2)c1OC,inactive
16,CN(C)c1ccc(/C=C/c2nc3ccccc3s2)cc1,inactive
17,CC(OC(=O)Cn1cnc2c1c(=O)n(C)c(=O)n2C)C(=O)Nc1ccc(Cl)cc1 (centres undefined),inactive
18,CC(C)Cn1c(SC(C)C(=O)NCC2CCCO2)nc2ccc(Cl)cc2c1=O (centres undefined),inactive
19,C=C(C)CSc1cc(C)c(C#N)c2nc3ccccc3n12,inactive
